Compounds with a hit are over-represented: about 4.5% of the library has one in this group of screens.
PfHsp90 set2: growth inhibition of yeast expressing Plasmodium Hsp90; inhibition, % at 9.4 µM; 310,000 compounds, 0.32% hits; AID 504621; S. cerevisiae expressing PfHsp90, BacTiter-Glo ATP, 48 h; yeast lacking PDR1 and PDR3 efflux regulators;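 active means every replicate shows inhibition above about 80%, whatever the replicate mean, limit read from the data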;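 further: 0% = DMSO neutral controls and 100% = 20 µM radicicol positive controls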
tim23-1 inh: inhibits growth of tim23-1 mutant yeast; 330,000 compounds, 1.3% hits; S. cerevisiae tim23-1 growth, BacTiter-Glo luminescence, 24 h; inhibition, % at 20 µM;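 active means growth inhibition of the mutant yeast at or above 50%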;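 further: temperature-sensitive mutant grown at 25 °C; plate controls were DMSO-treated mutant yeast for no effect and medium wells lacking yeast for full effect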
SKKanGAS inh: inhibitors of SKKanGAS S. pyogenes growth in kanamycin (SK-promoter or general growth effect); BacTiter-Glo, 6 h; inhibition, % at 7.5 µM; 300,000 compounds, 1.3% hits;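 active means mean replicate score, as percent of positive control median, at least 50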;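 further: strain carries kanamycin resistance gene driven by streptokinase promoter and grows in 40 µg/ml kanamycin; loss of luminescence reflects streptokinase promoter inhibition or plain growth inhibition; 0% = median of DMSO wells and 100% = positive control at its reference dose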
TIM10 inh: growth inhibitors of TIM10 yeast strain; S. cerevisiae TIM10 strain growth, BacTiter-Glo luminescence, 24 h; inhibition, % at 10 µM; 330,000 compounds, 1.4% hits;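 active means inhibition of 40% or more at the single tested concentration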;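 further: wild-type TIM10 isogenic control strain grown at permissive 25 °C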
tim10-1 inh: growth inhibitors of tim10-1 mutant yeast; S. cerevisiae tim10-1 ts strain growth, BacTiter-Glo, 24 h; inhibition, % at 20 µM; 330,000 compounds, 2.2% hits;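 active means inhibition of at least 40%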;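 further: mutant grown at 25 °C; 0% = DMSO wells with yeast and 100% = wells holding no yeast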
NLRP3 yeast inh: blocks the NALP3 inflammasome reconstituted in yeast; Yeast reconstituted NLRP3/ASC/caspase-1, beta-gal luminescence, 24 h; inhibition, % at 10 µM; 330,000 compounds, 0.39% hits; AID 2825;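 active means inhibition of 50% or more; inactive means inhibition below 50%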;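 further: plate controls were induced DMSO wells for no effect and uninduced yeast grown without galactose for full effect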
tim10-1 conf: confirmation of tim10-1 mutant yeast growth inhibitors; S. cerevisiae tim10-1 ts strain growth, BacTiter-Glo, 24 h; inhibition, % at 20 µM; 7,400 compounds, 56% hits; AID 463213; shares compounds with tim10-1 inh;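 active means inhibition of yeast growth at or above a set limit in either of two repeat tests at 20 µM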;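 further: tim10-1 mutant grown at permissive 25 °C to find synthetic lethal compounds; 0% = DMSO yeast wells and 100% = medium wells without yeast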
TIM10 conf: TIM10 yeast growth inhibition, confirmed; shares compounds with TIM10 inh; S. cerevisiae tim10 strain growth, BacTiter-Glo luminescence, 24 h; inhibition, % at 10 µM; 4,600 compounds, 63% hits; AID 463215;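 active means inhibition of yeast growth at or above a set limit in either of two replicates at 10 µM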;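 further: this counterscreen used the strain with wild-type TIM10; 0% = yeast with DMSO and 100% = medium wells lacking yeast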
Active calls of the source: *; . = not tested or not shown.

SMILES | PfHsp90 set2 | tim23-1 inh | SKKanGAS inh | TIM10 inh | tim10-1 inh | NLRP3 yeast inh | tim10-1 conf | TIM10 conf
Cc1ccc(S(=O)(=O)Nc2ccc(N3CCCCC3)cc2)cc1 | 2.8 | 20.0 | -4.1 | -0.7 | 11.1 | 24.4 | . | .
Cc1ccc(CNC(=O)Cc2ccc(NC3=NC4CS(=O)(=O)CC4S3)cc2)cc1 (centres undefined) | 2.1 | -12.8 | -0.1 | -9.5 | -5.5 | 8.2 | . | .
CC(=O)c1cccc(NC(=O)C2C(c3ccccc3)C2(Cl)Cl)c1 (centres undefined) | 4.7 | 23.4 | . | 41.5* | 44.5* | 12.0 | 20.8 | 23.4
CC1(C)CC2CC(C)(CN2C(=S)NC(=O)c2ccccc2Cl)C1 (centres undefined) | 13.5 | 47.9 | 5.1 | 41.6* | 40.7* | 49.5 | 31.6* | 10.2
O=S(=O)(Nc1ccccc1)c1ccc(Oc2ncc(C(F)(F)F)cc2Cl)cc1 | 8.6 | 25.0 | 28.1 | 49.2* | 48.8* | 24.7 | 46.3* | 51.0*
COc1ccc(/C(C)=N/NC(=S)NCCc2ccccc2)cc1 | -25.8 | 44.3 | -14.0 | 47.3* | 41.3* | 21.2 | 34.7* | 12.9
Cc1ccc(C(OCC(O)CNCc2ccc(F)cc2)c2ccccc2)cc1 (centres undefined) | 1.3 | 39.7 | 7.1 | 68.1* | 63.6* | 32.6 | 74.4* | 61.0*
C[C@@H](NC(=O)c1ncn(Cc2ccccc2)c1C(=O)N[C@H](C)c1ccccc1)c1ccccc1 | -5.8 | 12.7 | . | 4.9 | 19.1 | -8.2 | . | .
CCCOc1ccc(Cl)cc1/C=C1/C(=O)ON=C1C | 4.2 | 10.4 | -3.8 | -8.8 | 35.9 | 6.3 | . | .
CCN(CC)CCn1c2ccccc2c2cnc(N)c(C#N)c21 | -44.9 | 41.3 | 17.7 | 85.9* | 67.1* | 9.6 | 72.8* | 85.5*
CCc1nnc(NC(=O)CCC(=O)NC2CC2)s1 | 4.2 | 7.6 | 1.0 | -0.6 | 12.9 | 10.6 | . | .
COc1ccc(OCC(=O)NNC(=O)Cn2c(=O)cnc3ccccc32)cc1 | -9.9 | -14.0 | . | 4.0 | 0.6 | -9.2 | . | .
Cc1cc(Br)c2c(c1)/C(=C/C(=O)c1cccs1)C(=O)N2 | 87.8* | 42.1 | -1.6 | 49.9* | 47.4* | 1.4 | 33.9* | 68.1*
COc1ccc(C2=NCN(c3ccc(C)cc3)C(=S)N2)cc1 | 2.3 | 0.1 | -7.5 | 3.4 | -3.3 | 7.1 | . | .
C[C@@H]1CN([C@H](C)CO)C(=O)Cc2cc(NS(=O)(=O)c3cn(C)cn3)ccc2O[C@H]1CN(C)S(=O)(=O)c1ccc(Cl)cc1 | 1.2 | 10.4 | . | 7.1 | 3.2 | 4.4 | . | .
COc1cc2c(cc1NS(=O)(=O)N1CCCC1)oc1ccccc12 | 13.5 | 37.1 | 3.6 | 46.9* | 42.7* | -34.3 | 29.2 | 43.0*
COc1cccc(-c2cc(C(=O)Nc3cccnc3)no2)c1 | . | 8.7 | -8.3 | -17.8 | 11.1 | 31.5 | . | .
COc1cc(/C=C2/SC(=S)N(Cc3ccccc3)C2=O)ccc1OCC(=O)O | -8.2 | 20.8 | 20.4 | 1.9 | 5.7 | 11.1 | . | .
CSc1ccc(C=NNc2ccc(S(=O)(=O)Nc3ccccc3C(=O)O)cc2[N+](=O)[O-])cc1 | -1.1 | 6.3 | . | 8.6 | 0.0 | 17.6 | . | .
CCOc1ccc(S(=O)(=O)N2CCN(CC(O)COc3cccc([N+](=O)[O-])c3)CC2)cc1 (centres undefined) | -1.3 | 19.5 | -4.3 | 28.0 | 43.9* | 3.4 | 8.3 | .
Cn1c2ccccc2c2c(C(=O)N3CCN(c4ccccn4)CC3)cn(C3CCCC3)c(=O)c21 | -11.0 | 26.9 | 9.0 | 47.4* | 40.3* | 7.9 | 17.6 | 40.9*
COc1cccc(CN(C)CC(=O)Nc2ccccc2C(=O)NC2CC2)c1 | -15.1 | 8.4 | . | -8.7 | 11.2 | 8.7 | . | .
CC(C)(C)c1ccc(C(=O)N2CCCC2c2cccs2)cc1 (centres undefined) | 5.3 | 17.4 | 1.6 | 31.2 | 19.0 | 22.3 | . | .
CC(C)[C@@H]1CC[C@@H](C)c2c(-c3ccccc3)n[nH]c21 | 5.6 | 47.0 | 88.1* | 46.0* | 40.5* | 31.5 | 21.2 | 49.0*
O=C(CNC(=O)c1cccnc1)N=Nc1c(O)[nH]c2c(Br)cc(Br)cc12 | 0.3 | -4.6 | 14.1 | -15.2 | 10.5 | 18.3 | . | .

Bioassay records from PubChem.
